Experimental data from PubChem BioAssay AID1159580 (chemical genetic matrix, 2015).
The campaign covered roughly 5,500 compounds. About 2,000 (36%) were called active. About 18% were inconclusive and are not listed. Cut-off read from the data, not from the text of the source: active = normalized growth mostly below about 0.91 (no sharp cut-off); inconclusive = no clear call, values can overlap the other calls; inactive = mostly above about 0.92. Some of the results follow.

Experiment: chemical genetic growth profiling, strain panel (AID 1159580);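 note: tested at 20 µM; growth read once vehicle control cultures reached saturation at 30 °C; 1 = growth at the plate median or of vehicle wells; lower values mean less growth of the strain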
Details: growth OD

Measured: normalized growth

CNC(C)(C)Cc1ccccc1
inactive: S. cerevisiae deletion strains, locus YJR043C, strain POL32, hits give low values 0.977 | S. cerevisiae deletion strains, locus YJR066W, strain TOR1, hits give low values 1.01 | S. cerevisiae deletion strains, locus YKL009W, strain mrt4, hits give low values 0.988 | S. cerevisiae deletion strains, locus YKL068W, hits give low values 1 | S. cerevisiae deletion strains, locus YKL085W, strain MDH1 (second series), hits give low values 1.01 | S. cerevisiae deletion strains, locus YKL085W, strain MDH1, hits give low values 1.01 | S. cerevisiae deletion strains, locus YKL160W, strain elf1, hits give low values 1.01 | S. cerevisiae deletion strains, locus YKL190W, strain CNB1, hits give low values 1.01 | S. cerevisiae deletion strains, locus YKR001C, strain vps1, hits give low values 0.991 | S. cerevisiae deletion strains, locus YKR026C, strain gcn3, hits give low values 1.02 | S. cerevisiae deletion strains, locus YKR091W, strain srl3, hits give low values 1 | S. cerevisiae deletion strains, locus YLL001W, strain dnm1, hits give low values 1.01 | S. cerevisiae deletion strains, locus YLL026W, hits give low values 1.02 | S. cerevisiae deletion strains, locus YLL041C, strain sdh2, hits give low values 1.02 | S. cerevisiae deletion strains, locus YLR027C, strain aat2, hits give low values 1.02 | S. cerevisiae deletion strains, locus YLR039C, strain RIC1, hits give low values 1.04 | S. cerevisiae deletion strains, locus YLR058C, strain SHM2, hits give low values 1.01 | S. cerevisiae deletion strains, locus YLR102C, strain apc9, hits give low values 1.01 | S. cerevisiae deletion strains, locus YLR113W, strain HOG1, hits give low values 1.06 | S. cerevisiae deletion strains, locus YLR221C, strain rsa3, hits give low values 1.02 | S. cerevisiae deletion strains, locus YLR258W, strain gsy2, hits give low values 1.02 | S. cerevisiae deletion strains, locus YLR262C, strain YPT6 (second series), hits give low values 1 | S. cerevisiae deletion strains, locus YLR262C, strain YPT6, hits give low values 1.02 | S. cerevisiae deletion strains, locus YLR268W, strain sec22, hits give low values 1 | S. cerevisiae deletion strains, locus YLR320W, strain mms22, hits give low values 1.04 | S. cerevisiae deletion strains, locus YLR330W, strain CHS5, hits give low values 1.01 | S. cerevisiae deletion strains, locus YLR342W, strain FKS1 (second series), hits give low values 1.08 | S. cerevisiae deletion strains, locus YLR342W, strain FKS1, hits give low values 1.02 | S. cerevisiae deletion strains, locus YLR357W, strain rsc2, hits give low values 0.988 | S. cerevisiae deletion strains, locus YLR370C, strain arc18, hits give low values 1.01 | S. cerevisiae deletion strains, locus YLR371W, strain rom2, hits give low values 1.01 | S. cerevisiae deletion strains, locus YLR384C, strain iki3, hits give low values 1.01 | S. cerevisiae deletion strains, locus YLR418C, strain cdc73, hits give low values 1.01 | S. cerevisiae deletion strains, locus YML016C, strain PPZ1, hits give low values 1.01 | S. cerevisiae deletion strains, locus YML032C, strain rad52, hits give low values 0.985 | S. cerevisiae deletion strains, locus YML120C, strain ndi1, hits give low values 1.02 | S. cerevisiae deletion strains, locus YML124C, strain tub3, hits give low values 1.01 | S. cerevisiae deletion strains, locus YMR058W, strain fet3, hits give low values 1 | S. cerevisiae deletion strains, locus YMR078C, strain ctf18, hits give low values 0.999 | S. cerevisiae deletion strains, locus YMR125W, strain sto1, hits give low values 1.02 | S. cerevisiae deletion strains, locus YMR129W, hits give low values 1.01 | S. cerevisiae deletion strains, locus YMR205C, strain PFK2, hits give low values 1.03 | S. cerevisiae deletion strains, locus YMR223W, strain ubp8, hits give low values 1.02 | S. cerevisiae deletion strains, locus YMR231W, strain pep5, hits give low values 1.02 | S. cerevisiae deletion strains, locus YMR307W, strain GAS1, hits give low values 1.02 | S. cerevisiae deletion strains, locus YNL067W, strain RPL9B, hits give low values 0.988 | S. cerevisiae deletion strains, locus YNL071W, strain lat1, hits give low values 1.01 | S. cerevisiae deletion strains, locus YNL128W, strain TEP1, hits give low values 1.03 | S. cerevisiae deletion strains, locus YNL183C, strain NPR1, hits give low values 1 | S. cerevisiae deletion strains, locus YNL209W, strain ssb2, hits give low values 1.02 | S. cerevisiae deletion strains, locus YNL233W, strain BNI4, hits give low values 0.995 | S. cerevisiae deletion strains, locus YNL248C, strain rpa49, hits give low values 1.01 | S. cerevisiae deletion strains, locus YNL250W, strain rad50, hits give low values 1.02 | S. cerevisiae deletion strains, locus YNL271C, strain bni1, hits give low values 0.997 | S. cerevisiae deletion strains, locus YNL298W, strain CLA4, hits give low values 1 | S. cerevisiae deletion strains, locus YNL307C, strain MCK1, hits give low values 1.01 | S. cerevisiae deletion strains, locus YNL322C, strain KRE1 (second series), hits give low values 1.02 | S. cerevisiae deletion strains, locus YNL322C, strain KRE1, hits give low values 1 | S. cerevisiae deletion strains, locus YNR049C, strain mso1, hits give low values 1.01 | S. cerevisiae deletion strains, locus YNR052C, strain pop2, hits give low values 1 | S. cerevisiae deletion strains, locus YOL006C, strain TOP1, hits give low values 0.958 | S. cerevisiae deletion strains, locus YOL012C, strain htz1 1.02 | S. cerevisiae deletion strains, locus YOL147C, strain pex11, hits give low values 1.01 | S. cerevisiae deletion strains, locus YOR001W, strain rrp6, hits give low values 1.03 | S. cerevisiae deletion strains, locus YOR061W, strain CKA2, hits give low values 1.01 | S. cerevisiae deletion strains, locus YOR069W, strain VPS5, hits give low values 1.01 | S. cerevisiae deletion strains, locus YOR070C, strain gyp1, hits give low values 1.01 | S. cerevisiae deletion strains, locus YOR080W, strain dia2, hits give low values 1.02 | S. cerevisiae deletion strains, locus YOR083W, strain WHI5, hits give low values 1.02 | S. cerevisiae deletion strains, locus YOR106W, strain vam3, hits give low values 1.03 | S. cerevisiae deletion strains, locus YOR136W, strain idh2, hits give low values 0.994 | S. cerevisiae deletion strains, locus YOR144C, strain elg1, hits give low values 0.995 | S. cerevisiae deletion strains, locus YOR184W, strain ser1, hits give low values 0.998 | S. cerevisiae deletion strains, locus YOR231W, strain MKK1, hits give low values 1.03 | S. cerevisiae deletion strains, locus YOR265W, strain rbl2, hits give low values 1.01 | S. cerevisiae deletion strains, locus YOR270C, strain vph1, hits give low values 1.04 | S. cerevisiae deletion strains, locus YOR290C, strain snf2, hits give low values 1.01 | S. cerevisiae deletion strains, locus YOR316C, strain cot1, hits give low values 1.01 | S. cerevisiae deletion strains, locus YPL051W, strain arl3, hits give low values 1.02 | S. cerevisiae deletion strains, locus YPL078C, strain atp4, hits give low values 1.01 | S. cerevisiae deletion strains, locus YPL106C, strain sse1, hits give low values 1.05 | S. cerevisiae deletion strains, locus YPL240C, strain hsp82, hits give low values 1.01 | S. cerevisiae deletion strains, locus YPL241C, strain CIN2, hits give low values 1.01 | S. cerevisiae deletion strains, locus YPL256C, strain CLN2, hits give low values 1.02 | S. cerevisiae deletion strains, locus YPR119W, strain clb2, hits give low values 1.01 | S. cerevisiae deletion strains, locus YPR141C, strain kar3, hits give low values 0.998 | S. cerevisiae deletion strains, locus YPR163C, strain tif3, hits give low values 0.999 | S. cerevisiae deletion strains, locus YPR167C, strain met16, hits give low values 1 | S. cerevisiae deletion strains, strain wtn01, hits give low values 0.999 | S. cerevisiae strains, strain wild type, hits give low values 1.01
